Only a selection was taken, and hits are over-represented in it overall.
LmPK inh = inhibitors of Leishmania mexicana pyruvate kinase. Q27686. purified LmPK, Kinase-Glo ATP luminescence, 1 h. Potency, µM (top dose mostly 57.5 µM), without a hit: top-dose activity change, negative = inhibition, actives largely listed as inhibitors. 0.37% of 290,000 active. AID 1721; further: potency means the concentration at half of the fitted maximal effect; on the % scale 0 is the no-effect control and ±100 the full control effect
Target sequence (Q27686 whole entry, looked up): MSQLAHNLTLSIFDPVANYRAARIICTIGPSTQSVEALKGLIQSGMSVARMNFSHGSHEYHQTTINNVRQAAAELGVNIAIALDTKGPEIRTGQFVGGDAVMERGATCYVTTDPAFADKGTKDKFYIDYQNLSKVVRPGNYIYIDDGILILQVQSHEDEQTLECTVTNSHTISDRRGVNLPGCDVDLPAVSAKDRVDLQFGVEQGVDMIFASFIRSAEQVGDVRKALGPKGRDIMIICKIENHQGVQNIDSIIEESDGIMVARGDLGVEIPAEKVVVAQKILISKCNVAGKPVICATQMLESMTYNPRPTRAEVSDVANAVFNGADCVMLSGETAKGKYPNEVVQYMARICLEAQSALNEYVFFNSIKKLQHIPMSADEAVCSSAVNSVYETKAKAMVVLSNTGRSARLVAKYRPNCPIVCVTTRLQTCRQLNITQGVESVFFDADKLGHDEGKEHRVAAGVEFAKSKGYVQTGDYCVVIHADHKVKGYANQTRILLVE
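Pyruvate kinase activity monitored as ATP production (luciferase luminescence). Conditions: 0.1 nM enzyme, 0.5 mM PEP, 0.1 mM ADP, 1 h, RT; normalized against uninhibited and no-enzyme wells.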
RE007 growth inh = less growth of the S. pombe RE007 Vpr strain. S. pombe RE007 Vpr strain, BacTiter-Glo ATP luminescence, 24 h. 0.21% of 360,000 active. Potency, µM (top dose mostly 92.2 µM), for inactives: at the highest dose activity change, negative = less growth, hits mostly inhibitors. AID 651644; active means well fitted falling curve with a large enough effect; further: potency means the concentration at half of the fitted maximal effect; on the % scale 0 is the no-effect control and ±100 the full control effect; nearly all actives have a fitted effect of over 50% in size
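Fission yeast strain RE007, carrying one chromosomally integrated HIV-1 vpr copy, was seeded at OD 0.01 in PMG+AL medium with 23 nL pinned compound. After 24 h at 30 °C and 99% humidity, viability was read by BacTiter-Glo luminescence.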
Shiga inhibitor = inhibitors of Shiga toxin in Vero cells | inhibition, % at 38.7 µM | 9.2% of 290,000 active | AID 2315 | Vero cells, Shiga toxin protein synthesis inhibition reporter; in the data active means inhibition mostly above about 28%, no sharp cut-off; inactive means mostly below about 43%; further: 0% is about no effect
FBPA Giardia inh = Giardia lamblia aldolase inhibition; A8B2U2; purified Giardia FBPA; Potency, µM (top dose mostly 59.6 µM), without a hit: at the highest dose activity, negative = inhibition, most hits filed as inhibitors; 0.71% of 290,000 active; AID 2451; further: potency means the concentration at half of the fitted maximal effect; on the % scale 0 is the no-effect control and ±100 the full control effect; nearly all actives have a fitted effect of over 55% in size
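Giardia FBPA (40 nM reagent) was preincubated 10 min at RT with compound (up to 57.5 uM final), then substrate plus GAPDH/TPI/NAD/arsenate coupling system with diaphorase/resazurin was added; resorufin fluorescence (525/598 nm) was read after 20 min.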
TbPYK inhibitor = blocks Trypanosoma brucei pyruvate kinase | Q57TT1 | TbPYK enzyme, Kinase-Glo Plus ATP luminescence, 45 min | Potency, µM (titrated, usually from 76.8 µM), for the others: top-dose activity, negative = inhibition, usual class: inhibitors | 0.12% of 410,000 active | AID 624173; further: potency means the concentration at half of the fitted maximal effect; on the % scale 0 is the no-effect control and ±100 the full control effect; nearly all actives have a fitted effect of over 50% in size
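In this concentration-response screen, enzyme-free wells defined baseline while DMSO plates tracked drift. Each reaction combined TbPYK, substrate, compound and 130 uM ADP for 45 min at room temperature. Kinase-Glo Plus luminescence gave the signal.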
Cycloheximide cs = affects cycloheximide protein synthesis inhibition readout, counter-screen; 12% of 300,000 active; cell reporter, cycloheximide protein synthesis inhibition counterscreen; AID 2314; max response, %; in the data active means max response mostly above about 13%, no sharp cut-off; inactive means mostly below about 14%; further: read at 38.3 µM for the half of the compounds with a filed dose; 0% is about no effect
The depositor's hits bear a star; ? = inconclusive; / = not tested or not shown; + = active, no number; ! = a repeat was not active; [ ] = remark or other dose. Unless noted, the call rests on the fitted dose curve; in most records, active means well fitted curve in the direction sought with a large enough effect; inconclusive means small, poorly fitted or top-dose-only effect, or another doubt; inactive means no such curve, though single readings can be large; an effect the other way counts as inactive or inconclusive.

SMILES | LmPK inh | RE007 growth inh | Shiga inhibitor | FBPA Giardia inh | TbPYK inhibitor | Cycloheximide cs
O=S(=O)(c1ccc2c(c1)OCCO2)C1CCN(S(=O)(=O)c2c(F)cccc2F)CC1 | / | / | 24.1 | / | / | 5.2
COc1ccccc1-n1nc(-c2ccccc2)c2cnc3c(F)cc(F)cc3c21 | / | / | / | / | -3.7% | /
c1cncc(-c2noc(-c3ccc4ccccc4c3)n2)c1 | 1.0% | 0.4% | 101.8* | 10.8% | 0.9% | 27.2*
Cc1ccc(NC(=O)C2CCC(CNS(=O)(=O)c3csc(C(N)=O)c3)CC2)cc1Cl (stereo not given) | / | / | / | / | -5.7% | /
COc1cc(C2Nc3ccc4ncccc4c3C3=C2C(=O)CCC3)ccc1O (stereo not given) | -1.9% | ? | 20.1 | -15.9% | -6.0% | 20.6*
O=[N+]([O-])c1cc(-c2cnc3ccccc3n2)ccc1Oc1ccc(F)cc1 | 1.1% | -6.4% | 80.6* | -1.8% | -2.6% | 53.1*
CCc1ccc(-n2c(C)nc3cc(C(=O)NCc4cccnc4)ccc32)cc1 | 1.4% | -3.7% | -13.6 | 0.5% | -9.4% | 2.0
COc1ccc(OC)c(-n2cnc3cc(C(=O)NCCc4ccccc4)ccc32)c1 | / | / | / | / | -0.2% | /
COc1ccc(OC)c(S(=O)(=O)Nc2cc3c4c(c2)C(C)C(=O)N4CCC3)c1 (stereo not given) | / | -9.3% | / | / | 1.7% | /
C=C1C(=O)OC2CC1C(OC(C)=O)CC(C)=CCCC(C)=CCC[C@@]2(C)O (stereo not given in full) | / | / | / | -0.6% | / | /
COc1cc(OC)c2c(OC)c(-c3ccc4c(c3)OCO4)c(=O)oc2c1 | / | / | / | -8.9% | / | /
CC(C)(C)C(=O)Nc1ccc(C(=O)NNC(=O)c2ccccc2)cc1 | 0.1% | 8.0% | 78.0* | 5.0% | 1.9% | 31.3*
COc1ccc(-c2csc(NC(=O)c3ccoc3C)n2)cc1 | 0.4% | 9.8% | 152.8* | -9.4% | -12.3% | 40.8*
O=C(N/N=C/c1c[nH]c2ccccc12)c1ccc(O)c(O)c1 | -4.0% | -2.3% | 64.4* | -29.4% | -9.5% | 24.0*
CC(C)c1ccc(/C=C/C(=O)N2CCCCCC2)cc1 | -2.9% | -16.2% | 31.0 | -2.9% | 8.2% | 21.3*
Cc1cc(C)c(NC(=O)Cn2c(=O)n(CC3CCCO3)c(=O)c3ccccc32)c(C)c1 (stereo not given) | / | / | / | / | -1.1% | /
Oc1oc(-c2ccccc2)nc1C=Nc1ccccc1 | -3.9% | -24.2% | 115.1* | -6.2% | 2.4% | 46.4*
Cc1ccnc(NC(=O)/C=C/c2ccccc2Cl)c1 | -26.5% | 3.1% | + | 1.3% | -3.0% | 58.6*
Cc1nn(C(=O)Cn2ccc([N+](=O)[O-])n2)c(C)c1Cl | -3.9% | 3.0% | -10.7 | 7.2% | 1.1% | -4.1
O=C(O)CCC(=O)NNC(=O)c1cccc(Cl)c1 | -3.8% | 14.0% | -8.2 | 6.3% | 3.9% | 8.9
Cc1cc(C)c(S(=O)(=O)Nc2ccc(C(N)=O)cc2)c(C)c1 | 2.4% | 4.6% | -2.3 | -24.9% | 2.6% | -4.2
O=C(CSc1nnc(-c2ccc(O)cc2)o1)Nc1ccc2c(c1)OCCO2 | 5.2% | -10.2% | 39.0* | -0.9% | -1.6% | 24.8*
O=C(O)c1ccc(NC2=Nc3cccc4cccc2c34)cc1 | 1.1% | -6.1% | 69.4* | -26.9% | -10.1% | 23.0*
CCOC(=O)[C@]12CCCC=C1N(CCC1=CCCCC1)C(=O)[C@H](CC(=O)NCC1CCCCC1)C2 | / | 5.1% | / | / | / | /
N#CC(=C1C=CC(=NO)C(Cl)=C1)c1ccc(Cl)cc1 | / | -9.9% | / | / | -6.0% | /
O=C(NCc1ccco1)Nc1ccc([N+](=O)[O-])cc1 | -1.8% | 3.6% | 23.9 | 2.9% | 4.8% | 25.7*!
CC(=O)Nc1ccc(NC(=O)c2cc(S(=O)(=O)N3CCCCC3)ccc2N2CCOCC2)cc1 | / | -6.7% | / | / | -14.3% | /
